PubChem BioAssay AID933 (National Center for Advancing Translational Sciences (NCATS), 2007)
Inconclusive results are not listed. A number with no mark means an inactive call. Calls of active or inactive are those of the source. The call rests on the fitted dose curve; in most records, active means well fitted activation curve with a large enough effect in the signal ratio, with a control signal flat; inconclusive means small, poorly fitted or top-dose-only effect, or a change in a side signal; inactive means flat fitted curve, though single readings scatter; the % refers to the signal ratio.

Target: Thyrotropin receptor (Homo sapiens) (UniProt P16473)
Experiment: Secondary Concentration-Response Assay for Agonists of the Thyroid Stimulating Hormone Receptor: HTRF Activity Detection; on activation: % of control where 0% means no effect
Conditions: HEK293-TSHR cells, cAMP HTRF ratio, 30 min; series mostly up to 91.7 µM; activation: at the top concentration
How it was run: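 cAMP accumulation was detected by antibody-based HTRF, excitation 330 nm, emissions 615 and 660 nm. Compounds acted for 30 min at room temperature on stably TSHR-transfected HEK 293 cells, with phosphodiesterase inhibitor RO 20-1724 (100 uM) in the medium.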
Potency means the concentration at half of the fitted maximal effect.

Chain of Thyrotropin receptor (Homo sapiens) (P16473 whole entry, looked up): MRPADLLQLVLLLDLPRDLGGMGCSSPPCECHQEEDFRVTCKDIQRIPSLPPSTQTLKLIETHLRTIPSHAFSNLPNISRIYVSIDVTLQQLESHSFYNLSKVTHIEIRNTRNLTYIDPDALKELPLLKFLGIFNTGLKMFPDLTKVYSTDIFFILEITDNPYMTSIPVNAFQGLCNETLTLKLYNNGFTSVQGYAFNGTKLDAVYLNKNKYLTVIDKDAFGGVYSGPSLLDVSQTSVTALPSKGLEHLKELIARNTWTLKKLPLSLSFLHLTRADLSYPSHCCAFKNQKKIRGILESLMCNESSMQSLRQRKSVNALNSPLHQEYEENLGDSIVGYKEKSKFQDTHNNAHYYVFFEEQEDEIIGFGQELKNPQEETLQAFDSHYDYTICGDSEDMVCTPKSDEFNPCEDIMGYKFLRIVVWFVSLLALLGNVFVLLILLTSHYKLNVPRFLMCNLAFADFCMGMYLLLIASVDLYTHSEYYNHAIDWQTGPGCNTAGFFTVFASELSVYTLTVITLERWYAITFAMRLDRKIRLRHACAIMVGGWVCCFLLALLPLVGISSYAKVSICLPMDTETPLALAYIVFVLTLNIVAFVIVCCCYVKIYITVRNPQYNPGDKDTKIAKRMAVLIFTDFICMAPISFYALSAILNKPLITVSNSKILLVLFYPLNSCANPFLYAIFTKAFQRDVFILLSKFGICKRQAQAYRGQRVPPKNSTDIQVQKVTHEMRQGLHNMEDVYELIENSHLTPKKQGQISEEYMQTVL

SMILES | activation | Potency
O=C(CSc1nnc(-c2ccccc2)n1Cc1ccco1)Nc1ccc2c(c1)OCCO2 | -0.544% [at 0.00035 µM] | –
COc1ccc(C2Nc3ccccc3C(=O)N2Cc2ccccc2)cc1COc1ccccc1OC (stereo unspecified) | 15.1% | –
COc1ccc(C2Nc3ccccc3C(=O)N2c2ccccc2)cc1COc1ccc(NC(C)=O)cc1 (stereo unspecified) | 6.51% | –
COc1ccc(CN(Cc2ccccc2)C(=O)c2ccccc2N)cc1COc1ccc(NC(C)=O)cc1 | – | 25.1 µM (active)
CSc1nc(NC(C)(C)C)nc(Oc2ccc(=O)[nH]n2)n1 | -0.106% [at 0.00035 µM] | –
CC1(C)c2ccccc2N2CC(=O)NC21/C=C/c1ccco1 (stereo unspecified) | 1.29% [at 0.00035 µM] | –
COc1ccc(C2Nc3ccccc3C(=O)N2C2CCCC2)cc1COc1ccc(NC(C)=O)cc1 (stereo unspecified) | 29.4% | –
O=C1c2ccccc2NC(c2ccc3c(c2)OCCO3)N1c1ccc2c(c1)OCCO2 (stereo unspecified) | 2.01% | –
Cc1ccccc1-n1nc(C)c2cc(C(=O)N3CCN(S(=O)(=O)c4ccc(F)cc4)CC3)sc21 | 0.202% [at 0.00035 µM] | –
COc1ccc(C2Nc3ccccc3C(=O)N2Cc2ccccc2Cl)cc1COc1ccc(NC(C)=O)cc1 (stereo unspecified) | 10.2% | –
COc1ccc(-c2nc3ccc(Cl)cc3c(=O)n2Cc2ccccc2)cc1COc1ccc(NC(C)=O)cc1 | 20.5% | –
CCN(c1ccccc1)S(=O)(=O)c1ccc(Oc2ccc(-n3ccnc3)cc2)nc1 | 0.254% [at 0.00035 µM] | –
COc1ccc(C2Nc3ccccc3C(=O)N2c2ccc(C)cc2)cc1COc1ccccn1 (stereo unspecified) | 2% | –
COc1ccc(N(C)S(=O)(=O)c2cccc(C(=O)NC3=NCCS3)c2)cc1 | 1.29% [at 0.00035 µM] | –
Oc1ccccc1-c1cc(C(F)(F)C(F)F)nc(-c2ccccc2)n1 | 0.7% [at 0.00035 µM] | –
COc1ccc(C2Nc3ccccc3C(=O)N2c2ccccc2)cc1Cn1cc([N+](=O)[O-])cn1 (stereo unspecified) | 0.747% | –
CN1C(=O)c2ccccc2N(C)C1c1ccc2c(c1)OCO2 (stereo unspecified) | 0.767% | –
O=C(c1ccco1)N(Cc1cccs1)c1ccc(O)cc1 | 1.56% | –
COc1ccc(C2Nc3ccccc3C(=O)N2CCO)cc1COc1ccc(NC(C)=O)cc1 (stereo unspecified) | 5.23% | –
N#Cc1ccc(C(=O)N(Cc2ccco2)Cc2cccs2)cc1 | 4.24% | –
O=C1C2C3CCCC3=C3CCCC3C2C(=O)N1c1cccc(Cl)c1 (stereo unspecified) | 1.67% | –
